According to PubChem BioAssay:
Active and inactive are the calls of the source.

How the values were obtained:
[1] = binders of probe aFSTL3 on microarray, primary screen, stem cell growth factor project, biochemical, small-molecule microarray, fluorescence 635/667 (AID 1064); details: higher = more signal;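 further: measures binding of the biotinylated anti-FSTL3 antibody to printed compounds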
[2] = binders from COS7 lysate, DM2A8 probe, primary screen, torsin A project, cell lysate, small-molecule microarray, fluorescence 635/667 (AID 1065); details: higher = more signal, COS7 lysate expressing mutant human TOR1A
[3] = binders of probe aFGF2 on microarray, primary screen, stem cell growth factor project, biochemical, small-molecule microarray, fluorescence 635/667 (AID 1067); details: higher = more signal;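 further: measures binding of biotinylated aFGF2 protein to printed compounds on slides; z-score merges feature fluorescence and signal-to-noise across triplicate slides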
[4] = binders of probe aFGF10 on microarray, primary screen, stem cell growth factor project, biochemical, small-molecule microarray, fluorescence 635/667 (AID 1071); details: higher = more signal;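 further: score merges 667 nm spot intensity and signal to noise from triplicate slides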
[5] = target: Neurogenic locus notch homolog protein 2 (Homo sapiens) (UniProt Q04721); experiment: Notch2 binders on small-molecule microarrays, primary screen, biochemical, small-molecule microarray, 635 nm fluorescence, stem cell growth factors (AID 1073); details: Notch2 binding, higher = more signal
[6] = target: Pro-neuregulin-1, membrane-bound isoform (Homo sapiens) (UniProt Q02297); experiment: NRG1 binders on small-molecule microarrays, primary screen, psychiatric disease protein project, biochemical, small-molecule microarray, fluorescence 635/667 (AID 1075); details: NRG1 binding, 635 nm fluorescence, higher = more signal;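 further: score combines 667 nm spot fluorescence with signal to noise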
[7] = tested on: Neuregulin-1 EGF-like domain; experiment: binders of neuregulin-1 EGF-like domain, primary screen, biochemical, small-molecule microarray, 635 nm fluorescence (AID 1081); details: small-molecule microarray binding, higher = more signal;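 further: binding of the protein to compounds printed on small-molecule microarray slides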
[8] = FRG1 promoter luciferase signal modulators, primary screen, FRG1 inhibition for FSHD, cell-based, C2C12 myotubes, firefly/Renilla luciferase, luminescence (AID 1084); details: higher = more signal, called active from +8 up or from −8 down
[9] = binders of probe aFST on microarray, primary screen, stem cell growth factor project, biochemical, small-molecule microarray, fluorescence 635/667 (AID 1086); details: higher = more signal;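 further: score merges 667 nm fluorescence with signal-to-noise of each printed compound spot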
[10] = binders of probe aHhip on microarray, primary screen, stem cell growth factor project, biochemical, small-molecule microarray, fluorescence 635/667 (AID 1087); details: higher = more signal;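 further: score merges spot fluorescence at 667nm with spot signal to noise ratio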
[11] = tested on: PRMT1 (protein arginine N-methyltransferase 1); experiment: PRMT1 binders on small-molecule microarrays, primary screen, biochemical, small-molecule microarray, 635 nm fluorescence (AID 1088); details: small-molecule microarray binding, higher = more signal;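 further: binding of Prmt1 protein to compounds spotted on small-molecule microarray slides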
[12] = yeast growth modulation, basal conditions, primary screen, YJM789 clinical isolate, OD600, 24 h (AID 1089);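 further: growth of clinical yeast isolate S. cerevisiae YJM 789 seeded 1000 cells per well; test concentration not given here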; details: S. cerevisiae YJM789 growth, higher = more signal, called active from +8 up or from −8 down
[13] = fission yeast growth modulation, primary screen, strain 972, OD600, 24 h, no modulator (AID 1090);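 further: basal condition with compound alone and no growth modifier present; test concentration not given here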; details: S. pombe 972 growth, higher = more signal, called active from +8 up or from −8 down
[14] = S. cerevisiae growth modulation with rapamycin, primary screen, strain BY4716, OD600, 96 h (AID 1091); details: higher = more signal, called active from +8 up or from −8 down; further: test concentration not given here
[15] = target: Torsin-1A-interacting protein 2 (Homo sapiens) (UniProt Q8NFQ8); experiment: LULL1 binders on small-molecule microarray, primary screen, cell lysate, human LULL1 lysate, 635/667 nm fluorescence (AID 1092); details: hLULL1 lysate binding, 635 nm fluorescence, higher = more signal;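 further: probe is lysate of COS7 cells overexpressing human LULL1; score merges per-feature 667 nm fluorescence with signal-to-noise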
[16] = E. coli growth modulation, two-sided OD650, primary screen, E. coli filamentation project, strain DRC41, 24 h (AID 1093); details: OD650, 24 h, higher = more signal, called active from +8 up or from −8 down;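 further: MC1000 strain lacking acrAB efflux and sulA so SOS filamentation is blocked; test concentration not given here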
[17] = small-molecule microarray binders of probe aLefty2, primary screen, biochemical, biotinylated probe, 635/667 nm fluorescence (AID 1094); details: higher = more signal;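 further: score merges spot fluorescence near 667 nm with spot signal-to-noise ratio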
[18] = tested on: Noggin (protein binding on small-molecule microarray); experiment: Noggin binders on small-molecule microarray, primary screen, biochemical, 635/667 nm fluorescence (AID 1095); details: 635 nm fluorescence, higher = more signal;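 further: score merges 667 nm feature fluorescence with signal to noise over triplicate slides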
[19] = target: Neurogenic locus notch homolog protein 3 (Homo sapiens) (UniProt Q9UM47); experiment: NOTCH3 binders on small-molecule microarray, primary screen, biochemical, 635/667 nm fluorescence (AID 1096); details: NOTCH3 binding, 635 nm fluorescence, higher = more signal
[20] = small-molecule microarray binders of probe aEGFR, primary screen, biochemical, biotinylated probe, 635/667 nm fluorescence (AID 1097); details: higher = more signal;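 further: probe is a biotinylated anti-EGFR antibody binding compounds printed on slides; score combines fluorescence near 667 nm and signal to noise of each spot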

Chain of Torsin-1A-interacting protein 2 (Homo sapiens) (Q8NFQ8 whole entry, looked up): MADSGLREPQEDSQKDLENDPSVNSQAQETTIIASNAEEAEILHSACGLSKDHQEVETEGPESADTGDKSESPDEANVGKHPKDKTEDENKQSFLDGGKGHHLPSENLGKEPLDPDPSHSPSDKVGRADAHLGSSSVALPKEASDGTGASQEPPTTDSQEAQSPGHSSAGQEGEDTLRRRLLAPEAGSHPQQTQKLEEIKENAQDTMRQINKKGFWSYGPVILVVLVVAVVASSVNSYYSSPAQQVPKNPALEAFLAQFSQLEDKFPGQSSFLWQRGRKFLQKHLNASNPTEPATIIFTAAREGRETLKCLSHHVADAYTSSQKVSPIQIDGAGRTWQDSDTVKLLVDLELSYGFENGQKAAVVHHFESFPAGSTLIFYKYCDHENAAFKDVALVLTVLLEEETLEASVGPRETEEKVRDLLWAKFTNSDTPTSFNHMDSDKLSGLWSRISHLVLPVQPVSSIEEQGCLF
Chain of Neurogenic locus notch homolog protein 2 (Homo sapiens) (Q04721 whole entry, looked up, canonical isoform): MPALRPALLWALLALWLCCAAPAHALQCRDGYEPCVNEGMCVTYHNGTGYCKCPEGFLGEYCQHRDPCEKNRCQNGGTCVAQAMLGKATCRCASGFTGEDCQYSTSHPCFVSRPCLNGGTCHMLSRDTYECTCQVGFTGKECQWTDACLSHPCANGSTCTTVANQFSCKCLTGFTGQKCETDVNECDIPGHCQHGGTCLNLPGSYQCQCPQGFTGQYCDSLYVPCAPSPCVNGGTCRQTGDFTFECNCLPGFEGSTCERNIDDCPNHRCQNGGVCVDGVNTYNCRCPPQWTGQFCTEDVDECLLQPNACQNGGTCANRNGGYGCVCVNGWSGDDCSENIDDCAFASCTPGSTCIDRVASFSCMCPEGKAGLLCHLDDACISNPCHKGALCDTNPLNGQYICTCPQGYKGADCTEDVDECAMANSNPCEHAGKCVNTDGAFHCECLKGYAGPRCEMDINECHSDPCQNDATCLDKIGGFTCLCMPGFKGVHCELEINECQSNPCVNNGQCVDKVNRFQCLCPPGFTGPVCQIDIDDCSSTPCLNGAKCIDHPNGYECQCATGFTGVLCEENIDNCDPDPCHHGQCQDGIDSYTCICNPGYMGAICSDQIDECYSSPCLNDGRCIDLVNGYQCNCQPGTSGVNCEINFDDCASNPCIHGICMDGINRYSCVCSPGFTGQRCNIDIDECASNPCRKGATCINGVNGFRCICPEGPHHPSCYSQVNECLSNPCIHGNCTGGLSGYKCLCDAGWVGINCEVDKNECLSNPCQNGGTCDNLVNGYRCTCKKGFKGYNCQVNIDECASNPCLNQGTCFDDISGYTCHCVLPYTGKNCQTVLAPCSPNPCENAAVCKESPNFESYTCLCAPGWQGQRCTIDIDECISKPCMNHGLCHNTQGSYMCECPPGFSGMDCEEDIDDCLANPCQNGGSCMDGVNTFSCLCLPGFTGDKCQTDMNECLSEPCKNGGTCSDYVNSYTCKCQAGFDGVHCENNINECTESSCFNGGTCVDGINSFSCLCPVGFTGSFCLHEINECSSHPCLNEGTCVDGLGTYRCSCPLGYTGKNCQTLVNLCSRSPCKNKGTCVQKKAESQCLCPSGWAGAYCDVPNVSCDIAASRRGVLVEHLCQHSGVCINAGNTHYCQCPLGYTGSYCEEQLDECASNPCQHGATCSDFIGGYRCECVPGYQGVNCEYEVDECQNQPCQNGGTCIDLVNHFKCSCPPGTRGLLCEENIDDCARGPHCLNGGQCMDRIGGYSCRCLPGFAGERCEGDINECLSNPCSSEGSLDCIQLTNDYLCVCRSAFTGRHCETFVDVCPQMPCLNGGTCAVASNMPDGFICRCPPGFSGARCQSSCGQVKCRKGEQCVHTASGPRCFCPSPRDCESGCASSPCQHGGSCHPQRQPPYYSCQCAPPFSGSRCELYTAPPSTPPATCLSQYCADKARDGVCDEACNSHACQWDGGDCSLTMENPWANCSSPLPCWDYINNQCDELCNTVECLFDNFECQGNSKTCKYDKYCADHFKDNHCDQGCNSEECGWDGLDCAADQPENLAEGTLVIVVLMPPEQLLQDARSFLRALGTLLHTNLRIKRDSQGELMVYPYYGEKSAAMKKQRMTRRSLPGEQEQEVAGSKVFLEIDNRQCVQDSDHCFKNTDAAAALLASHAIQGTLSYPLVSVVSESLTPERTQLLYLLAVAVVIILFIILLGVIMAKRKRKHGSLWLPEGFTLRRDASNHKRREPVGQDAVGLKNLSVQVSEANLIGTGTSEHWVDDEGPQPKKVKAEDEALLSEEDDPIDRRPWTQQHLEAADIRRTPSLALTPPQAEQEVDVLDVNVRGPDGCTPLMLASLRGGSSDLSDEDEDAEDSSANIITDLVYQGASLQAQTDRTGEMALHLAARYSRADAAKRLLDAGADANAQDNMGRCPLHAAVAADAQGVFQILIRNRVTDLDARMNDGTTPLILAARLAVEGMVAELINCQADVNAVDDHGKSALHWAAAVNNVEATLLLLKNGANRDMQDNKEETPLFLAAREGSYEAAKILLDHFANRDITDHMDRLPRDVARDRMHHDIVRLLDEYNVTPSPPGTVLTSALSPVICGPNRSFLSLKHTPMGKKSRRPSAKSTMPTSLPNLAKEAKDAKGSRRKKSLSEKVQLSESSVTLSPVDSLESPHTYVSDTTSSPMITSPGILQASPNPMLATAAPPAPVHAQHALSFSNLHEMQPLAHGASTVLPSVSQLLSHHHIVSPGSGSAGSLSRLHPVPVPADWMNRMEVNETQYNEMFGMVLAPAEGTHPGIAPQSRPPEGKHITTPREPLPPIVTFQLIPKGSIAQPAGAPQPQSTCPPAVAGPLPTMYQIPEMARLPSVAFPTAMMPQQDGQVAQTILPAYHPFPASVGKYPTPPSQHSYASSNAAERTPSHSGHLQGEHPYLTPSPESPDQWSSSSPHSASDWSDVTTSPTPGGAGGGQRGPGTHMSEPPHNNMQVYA
Chain of Pro-neuregulin-1, membrane-bound isoform (Homo sapiens) (Q02297 whole entry, looked up, the tested form may be a part, canonical isoform): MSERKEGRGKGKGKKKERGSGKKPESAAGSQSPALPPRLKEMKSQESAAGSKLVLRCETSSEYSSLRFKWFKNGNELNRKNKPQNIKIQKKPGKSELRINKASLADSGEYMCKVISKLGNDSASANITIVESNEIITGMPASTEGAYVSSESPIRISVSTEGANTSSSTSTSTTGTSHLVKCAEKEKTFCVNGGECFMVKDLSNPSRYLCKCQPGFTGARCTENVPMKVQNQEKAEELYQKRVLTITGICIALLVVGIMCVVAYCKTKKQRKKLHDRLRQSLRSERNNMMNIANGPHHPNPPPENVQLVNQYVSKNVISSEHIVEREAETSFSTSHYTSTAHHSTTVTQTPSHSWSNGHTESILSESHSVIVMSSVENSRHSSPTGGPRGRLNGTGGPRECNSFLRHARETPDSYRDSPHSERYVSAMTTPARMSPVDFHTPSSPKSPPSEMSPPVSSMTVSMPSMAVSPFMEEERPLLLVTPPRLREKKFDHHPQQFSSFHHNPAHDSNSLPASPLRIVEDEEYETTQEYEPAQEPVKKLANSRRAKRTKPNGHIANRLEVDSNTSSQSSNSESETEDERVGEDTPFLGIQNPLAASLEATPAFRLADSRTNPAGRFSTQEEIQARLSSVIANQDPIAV

SMILES	composite z-score [1]	composite z-score [2]	composite z-score [3]	composite z-score [4]	composite z-score [5]	composite z-score [6]	composite z-score [7]	z-score [8]	composite z-score [9]	composite z-score [10]	composite z-score [11]	z-score [12]	z-score [13]	z-score [14]	composite z-score [15]	z-score [16]	composite z-score [17]	composite z-score [18]	composite z-score [19]	composite z-score [20]
COCCCNC(=O)[C@@]1(c2ccc([N+](=O)[O-])cc2)CC(=O)N(C2CCCCC2)[C@@H]1c1ccc(CO)cc1	-1.19	-0.655	-0.248	0.174	-0.243	0.763	1.39	-0.912 (inactive)	-0.604	-0.859	0.139	-0.707 (inactive)	-0.591 (inactive)	-0.432 (inactive)	2.04	0.77 (inactive)	-0.509	-0.836	-0.193	-0.421
CCCNC(=O)[C@@]1(Sc2ccc(C)cc2)CC(=O)N(Cc2ccccc2Cl)[C@@H]1c1ccc(CO)cc1	0.295	-0.106	-0.0711	0.122	0.653	-0.0272	1.3	-3.75 (inactive)	0.427	-0.0672	1.33	-1.08 (inactive)	-3.1 (inactive)	-2.53 (inactive)	1.64	0.298 (inactive)	0.0493	1.06	1.11	-0.0082
CO[C@H]1COC(=O)[C@@H](C)COC(=O)[C@H](Cc2ccccc2)NC(=O)CC=C[C@H]1C	-0.678	0.995	-0.107	0.131	-0.26	-0.323	-0.703	-0.117 (inactive)	0.267	0.0216	0.525	-0.662 (inactive)	-1.25 (inactive)	-0.544 (inactive)	-0.274	0.331 (inactive)	-0.302	1.26	0.722	-0.188
CO[C@]12C=C(Br)[C@@H](C[C@@H]1c1ccccc1)[C@@]1(CO1)C2=O	-0.407	0.215	-0.0336	0.229	0.308	-0.115	-0.356	-0.358 (inactive)	0.0254	0.0274	-0.167	-0.0474 (inactive)	-4.38 (inactive)	-0.208 (inactive)	-0.132	2.43 (inactive)	-0.2	0.706	0.243	-0.14
O=C1C[C@@](C(=O)NC2CC2)(c2ccc([N+](=O)[O-])cc2)[C@@H](c2ccc(CO)cc2I)N1CC12CC3CC(CC(C3)C1)C2	-0.514	-0.407	0.01	0.487	1.05	0.346	1.24	-2.34 (inactive)	0.303	-0.184	1.48	1.82 (inactive)	1.19 (inactive)	5.3 (inactive)	2.96	-1.05 (inactive)	-0.145	1.32	1.07	-0.198
CO[C@H]1COC(=O)[C@H](C)NC(=O)CC=C[C@@H](C)[C@H](NS(=O)(=O)c2ccc(C)cc2)COC(=O)[C@@H](OCc2ccccc2)C=C[C@@H]1C	-0.452	0.148	-0.183	-0.0799	-0.563	-0.157	-0.477	-0.0584 (inactive)	-0.234	-0.0237	0.229	1.22 (inactive)	0.129 (inactive)	2.1 (inactive)	-0.569	0.176 (inactive)	-0.316	0.801	-0.439	-0.168
CCC(=O)[C@]12O[C@@]3([C@@H]4C(=O)OCC[C@@H]41)N(Cc1ccccc1)C(C)=C(C(=O)OC)[C@@H](c1ccccc1)N3C2=O	0.232	-0.289	-0.163	-0.133	-0.333	-0.0829	-0.814	-0.0144 (inactive)	-0.348	-0.134	0.131	-0.641 (inactive)	-1.16 (inactive)	-1.17 (inactive)	-0.417	0.151 (inactive)	-0.143	-1.66	-0.406	-0.246
CC(C)[Si](OCCCNS(=O)(=O)c1ccc(Br)cc1)(C(C)C)C(C)C	-0.491	0.231	-0.0529	0.962	1.43	0.344	0.468	-3.13 (inactive)	0.623	-0.0645	0.807	-4.21 (inactive)	-3.02 (inactive)	-1.86 (inactive)	0.716	3.1 (inactive)	0.0278	0.578	1.11	0.0298
CO[C@@H]1COC(=O)[C@H](C)NC(=O)CC=C[C@@H](C)[C@H](OC)COC(=O)[C@H](C)NC(=O)CC=C[C@H]1C	-0.348	0.395	-0.112	0.269	0.208	-0.0025	0.0912	0.0543 (inactive)	0.0054	-0.146	0.0529	0.611 (inactive)	-0.76 (inactive)	0.0943 (inactive)	-0.391	0.485 (inactive)	-0.137	0.705	0.546	-0.121
C[C@]1(C(=O)NCCN2CCOCC2)c2ccccc2C(=O)N(Cc2ccccc2)[C@H]1c1ccc(CO)cc1	-0.0452	0.789	0.0008	-0.425	-0.522	1.35	1.26	-0.351 (inactive)	-0.352	-0.0346	-0.804	0.364 (inactive)	-0.304 (inactive)	-0.877 (inactive)	2.99	0.0355 (inactive)	-0.0539	-0.54	-0.911	-0.23
CO[C@H]1COC(=O)[C@@H](Cc2ccccc2)NC(=O)[C@@H](C)COC(=O)CC=C[C@@H]1C	-0.533	0.806	-0.142	-0.0799	-0.172	-0.923	-0.294	0.0824 (inactive)	-0.0629	-0.0994	0.633	-0.236 (inactive)	-0.669 (inactive)	-0.555 (inactive)	-1.09	0.395 (inactive)	-0.202	1.48	0.269	-0.096
COCCCNC(=O)[C@@H]1c2ccccc2C(=O)N(CC23CC4CC(CC(C4)C2)C3)[C@H]1c1ccc(CO)cc1	0.621	0.173	0.177	0.325	1.46	-0.0557	1.1	-2.03 (inactive)	0.327	0.0053	1.49	0.4 (inactive)	-1.02 (inactive)	0.182 (inactive)	1.56	-0.494 (inactive)	0.242	0.39	0.588	0.135
C=CC[C@@]12N=C(c3ccc(OCCCO)cc3)O[C@@H]1c1ccccc1CN(Cc1ccccc1)C2=O	1.36	0.845	-0.0043	0.245	0.477	0.713	1.16	-4 (inactive)	0.15	-0.138	1.54	-0.127 (inactive)	-3.56 (inactive)	5.67 (inactive)	2.86	1.1 (inactive)	0.258	0.347	0.7	0.0122
Cc1ccc(S(=O)(=O)c2cc3oc2CC[C@@H](CO)NC(=O)N(C)Cc2cn(nn2)C[C@H](Cc2ccccc2)NC3=O)cc1	0.0181	0.345	-0.0538	0.175	-0.881	0.226	0.807	-0.618 (inactive)	-0.265	-0.194	0.0985	0.342 (inactive)	-0.772 (inactive)	0.0417 (inactive)	1.66	2.79 (inactive)	-0.131	0.0818	-0.773	-0.156
CC(C)(C)OC(=O)CC[C@]1(C(=O)N2CCCCC2)N=C(c2ccc(OCCCO)cc2)O[C@H]1c1ccccc1	-0.187	1.67	0.136	1.07	1.55	1.53	1.27	-4.25 (inactive)	0.772	-0.299	1.54	-4.57 (inactive)	-3.11 (inactive)	-1.07 (inactive)	3.48	0.726 (inactive)	0.0224	1.04	1.15	-0.084
C=CCN1C(=O)[C@]2(O[C@H](CCn3cc(CCO)nn3)[C@@H]([Si](C)(C)c3ccc(OC)cc3)[C@@H]2C)c2cc(NC(=O)c3ccc(OC)cc3)ccc21	0.615	0.473	0.0051	-0.0488	0.48	0.439	0.974	-2.48 (inactive)	0.479	0.176	1.25	1.46 (inactive)	-1.22 (inactive)	1.81 (inactive)	0.807	1.94 (inactive)	0.205	1.03	0.527	-0.109
O=C1c2ccccc2[C@@]2(Cc3ccccc3N(CC(F)(F)F)C2=O)[C@H](c2ccc(CO)cc2)N1C1CCCCC1	-0.2	0.438	-0.0199	0.354	0.455	0.492	1.47	-0.555 (inactive)	-0.415	-0.0618	0.778	0.315 (inactive)	-0.958 (inactive)	-1.99 (inactive)	1.08	0.825 (inactive)	0.0598	1.05	0.601	0.0376
CCCCO[C@H]1C[C@H]2C(Br)=C[C@@]1(CO)C(=O)[C@]21CO1	-0.599	0.407	-0.0785	-0.367	-0.0029	-0.534	-0.802	0.715 (inactive)	0.162	-0.156	0.638	-1.48 (inactive)	-2.1 (inactive)	-1.29 (inactive)	-0.0735	2.62 (inactive)	-0.341	0.648	0.237	-0.109
C=C(COC)C(=O)CC[C@H](OC(=O)c1ccccc1-c1ccccc1C(=O)O)c1cccc(OCCO)c1	-0.102	1.15	-0.103	0.24	0.0421	1.66	1.37	-3.97 (inactive)	-0.25	-0.0296	1.54	-22.6 (active)	-20.5 (active)	-3.63 (inactive)	4.32	0.573 (inactive)	-0.195	2.09	0.985	0.0004
CC(C)C[C@@H]1NC(=O)[C@H](CC(C)C)NC(=O)[C@@]23C(=O)N[C@@H](Cc4ccccc4)C2[C@H](C)[C@@]2(C)O[C@H]2C3/C=C/CC/C=C/CNC1=O (stereo not given in full)	-0.3	-0.135	-0.0805	0.278	0.242	0.603	1	-0.298 (inactive)	0.0226	-0.201	1.54	-0.833 (inactive)	-2.66 (inactive)	-1.74 (inactive)	2.01	0.194 (inactive)	-0.26	0.413	1.08	-0.0697
